From PubChem
beta cell repl = inducers of beta-cell replication in MIN6 cells; proliferation, % at 10 µM; 330,000 tested, 0.29% active; MIN6 cells proliferation, ATPlite luminescence, 48 h; cells starved in 0.2% serum; 100% = growth in 10% serum;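 active = compounds whose signal lies at least 3.5 SD above the mean of all wells on their plate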;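 also: 0% = DMSO-treated cells in low-serum medium and 100% = 10% serum control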
Myeloid diff 2 = promotes myeloid progenitor differentiation; ER-HoxA9 myeloid progenitors, lysozyme-GFP differentiation, flow cytometry; calls only at 10 µM; 360,000 tested, 1% active;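 active = normalized GFP-positive differentiation at or above the plate's own cutoff, the solvent-only control mean plus 3 SD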;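 also: cells exposed to compound for four days before flow analysis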
iPSC survival up = increases survival of single human iPS cells; hiPSC single-cell survival, ATPlite luminescence; 100% = ROCK inhibitor wells, 0% = DMSO; survival enhancement, % at 20 µM; 360,000 tested, 0.044% active; AID 602274; in the data active = survival enhancement above about 18%;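 also: cells exposed to compounds for 16 hours before the ATP read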
ABCB6 inh MLPCN = human ABCB6 transporter inhibition | Q9NP58 | K562-ABCB6 porphyrin accumulation, flow cytometry, 1 h; active compounds read low | fluorescence ratio to DMSO, % at 10 µM | 360,000 tested, 0.19% active | AID 602162;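 active = fluorescence ratio to DMSO below 75%, the collection mean minus 3 SD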;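 also: signal is porphyrin accumulated inside mitochondria; 100% equals median channel fluorescence of DMSO control wells; lower ratio means ABCB6 inhibition with less porphyrin fluorescence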
Target sequence (Q9NP58 whole entry, looked up): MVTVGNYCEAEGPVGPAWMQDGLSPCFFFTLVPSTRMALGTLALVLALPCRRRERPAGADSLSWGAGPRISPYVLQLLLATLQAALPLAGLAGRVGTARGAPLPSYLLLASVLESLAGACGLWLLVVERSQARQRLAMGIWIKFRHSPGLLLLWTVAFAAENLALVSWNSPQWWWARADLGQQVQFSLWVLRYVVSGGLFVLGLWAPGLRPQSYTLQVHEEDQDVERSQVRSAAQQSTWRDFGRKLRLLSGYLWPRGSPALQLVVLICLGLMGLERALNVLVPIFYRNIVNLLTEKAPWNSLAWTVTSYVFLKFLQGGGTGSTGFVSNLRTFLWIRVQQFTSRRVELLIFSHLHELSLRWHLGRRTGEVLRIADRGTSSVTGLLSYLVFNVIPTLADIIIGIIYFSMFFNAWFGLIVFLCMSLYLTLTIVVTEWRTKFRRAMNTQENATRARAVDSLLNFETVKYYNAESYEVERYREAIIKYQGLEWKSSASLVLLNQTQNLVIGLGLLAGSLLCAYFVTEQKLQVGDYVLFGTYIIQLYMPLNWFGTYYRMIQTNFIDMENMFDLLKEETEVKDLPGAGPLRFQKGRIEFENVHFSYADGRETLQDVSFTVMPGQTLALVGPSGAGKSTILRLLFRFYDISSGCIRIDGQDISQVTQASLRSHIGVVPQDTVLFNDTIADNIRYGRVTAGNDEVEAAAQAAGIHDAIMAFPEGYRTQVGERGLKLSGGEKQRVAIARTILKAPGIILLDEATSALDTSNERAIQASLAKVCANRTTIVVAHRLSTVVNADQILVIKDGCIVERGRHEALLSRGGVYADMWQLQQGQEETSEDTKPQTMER
Cardio protect = modulators protecting cardiomyocytes from myocardial damage; protection from H2O2 cell death, % at 20 µM; 360,000 tested, 0.63% active; H9c2 cardiomyocytes, H2O2 injury protection, ATPLite, 2 h;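 active = compounds giving at least 50% protection of heart cells from peroxide-induced death in the single-dose screen, raw or plate-pattern-corrected value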;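 also: 0% = DMSO wells with peroxide and 100% = DMSO wells without peroxide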
ABCB6 blocker 1 = blocks the human ABCB6 transporter; 700 tested, under 10 active; K562-ABCB6 porphyrin accumulation, flow cytometry, 1 h; active compounds read low; ratio response (% of DMSO), % at 10 µM; shares compounds with ABCB6 inh MLPCN;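 active = repeat-averaged ratio response below 75% of DMSO, the collection mean minus 3 SD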;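 also: median porphyrin fluorescence at 575 nm with 488 nm excitation from mitochondria; lower ratio means less porphyrin signal so ABCB6 inhibition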
* marks the source's active call; other numbers are inactive results. An excerpt weighted towards active compounds, which were near 2.2% of everything screened.

Results for CCOC(=O)Cc1csc(NC(=O)c2ccc(Br)o2)n1 ?
beta cell repl: -1; Myeloid diff 2: inactive; iPSC survival up: -1; ABCB6 inh MLPCN: 94; Cardio protect: 7

What do the screens show for `Cc1nc2c(C(=O)NCc3ccco3)cnn2c(C)c1Cc1ccc(F)cc1Cl`?
beta cell repl: -5; Myeloid diff 2: inactive; iPSC survival up: 0; ABCB6 inh MLPCN: 72*; Cardio protect: 5; ABCB6 blocker 1: 100

Results for CCOC(=O)C(Cc1ccc(NC(=O)/C(=C/c2ccccc2)NC(=O)c2ccccc2)cc1)N1C(=O)c2ccccc2C1=O (configuration not stated) ?
beta cell repl: -3; Myeloid diff 2: inactive; iPSC survival up: 1; ABCB6 inh MLPCN: 90; Cardio protect: 42

What do the screens show for `N#CC1(NC(=O)COC(=O)c2ccccc2[N+](=O)[O-])CCCCC1`?
beta cell repl: 0; Myeloid diff 2: inactive; iPSC survival up: 0; ABCB6 inh MLPCN: 96; Cardio protect: -2

Results for CCc1ccc(-c2cc(C(F)(F)F)n3nc(C(=O)Nc4c(C)nn(Cc5ccccc5Cl)c4C)cc3n2)s1 ?
beta cell repl: -3; Myeloid diff 2: inactive; iPSC survival up: -3; ABCB6 inh MLPCN: 97; Cardio protect: -3

What do the screens show for `COc1ccc(-c2ccc(C(=O)NCc3ccncc3)c3occc23)c(C)c1`?
Myeloid diff 2: inactive; iPSC survival up: 3; ABCB6 inh MLPCN: 69*; Cardio protect: -27; ABCB6 blocker 1: 98

What do the screens show for `COc1ccc2nc(SCC(=O)Nc3c(C)cccc3C)[nH]c2c1`?
beta cell repl: 0; Myeloid diff 2: inactive; iPSC survival up: 0; ABCB6 inh MLPCN: 74*; Cardio protect: 2; ABCB6 blocker 1: 98

How did OCC[C@@H]1C[C@H](O)[C@@H](O)[C@@]2(Cc3ccccc3CO2)O1 do in these assays?
beta cell repl: 4; Myeloid diff 2: inactive; iPSC survival up: -4; ABCB6 inh MLPCN: 87; Cardio protect: 0

What do the screens show for `COc1cccc(CN2CCNC(=O)C2CC(=O)NCc2cn3ccccc3n2)c1OC` (configuration not stated)?
beta cell repl: -2; Myeloid diff 2: inactive; iPSC survival up: 0; ABCB6 inh MLPCN: 73*; Cardio protect: -1; ABCB6 blocker 1: 97

What do the screens show for `CCOC(=O)c1ccc(S(=O)(=O)Nc2cc(C(C)(C)C)no2)cc1`?
beta cell repl: -3; Myeloid diff 2: inactive; iPSC survival up: -2; ABCB6 inh MLPCN: 66*; Cardio protect: 0; ABCB6 blocker 1: 99

Results for Cc1c(/C=N\NC(=O)c2cccc(F)c2)cnn1C ?
beta cell repl: -1; Myeloid diff 2: inactive; iPSC survival up: 0; ABCB6 inh MLPCN: 99; Cardio protect: 9

How did COC(=O)CCN(C(=O)c1ccc(N2CCCCC2)c([N+](=O)[O-])c1)c1ccccn1 do in these assays?
beta cell repl: 0; Myeloid diff 2: inactive; iPSC survival up: -1; ABCB6 inh MLPCN: 99; Cardio protect: -2

What do the screens show for `Cc1c(O)ccc(C(=O)CN2CCN(c3ccccc3F)CC2)c1O`?
beta cell repl: 1; Myeloid diff 2: inactive; iPSC survival up: 0; ABCB6 inh MLPCN: 93; Cardio protect: -6

What do the screens show for `CC(=O)Nc1cccc(-c2ccnc3c2CC(C(=O)Nc2cccnc2)O3)c1` (configuration not stated)?
Myeloid diff 2: inactive; iPSC survival up: 2; ABCB6 inh MLPCN: 108; Cardio protect: 6; ABCB6 blocker 1: 99

Results for NC(=O)NC(Cc1ccccc1)C(=O)O (configuration not stated) ?
beta cell repl: 0; Myeloid diff 2: inactive; iPSC survival up: 0; ABCB6 inh MLPCN: 100; Cardio protect: 1

What do the screens show for `COc1ccc2c(C)cc(N3CCOCC3)nc2c1`?
beta cell repl: 2; Myeloid diff 2: inactive; iPSC survival up: 3; ABCB6 inh MLPCN: 98; Cardio protect: 0

How did COc1ccc(S(=O)(=O)N2CC(C)N(S(=O)(=O)c3ccc(OC)cc3)CC2C)cc1 (configuration not stated) do in these assays?
beta cell repl: 1

Results for O=C(Oc1ccc(N(Cc2cccs2)C2=NS(=O)(=O)c3ccccc32)cc1)c1ccccc1 ?
beta cell repl: -5; Myeloid diff 2: inactive; iPSC survival up: 1; ABCB6 inh MLPCN: 66*; Cardio protect: -2; ABCB6 blocker 1: 100

Results for CCN(C(=O)CCC(=O)N(CC)c1ccccc1)c1ccccc1 ?
beta cell repl: -1; Myeloid diff 2: inactive; iPSC survival up: -2; ABCB6 inh MLPCN: 98; Cardio protect: -1

What do the screens show for `O=C(O)C1CCCN1C(=O)c1cccs1` (configuration not stated)?
beta cell repl: 0; Myeloid diff 2: inactive; iPSC survival up: 0; ABCB6 inh MLPCN: 89; Cardio protect: 5

How did Cc1ccccc1-c1cnc(C(O)c2cccc(C)c2C)[nH]1 (configuration not stated) do in these assays?
Myeloid diff 2: inactive; iPSC survival up: 0; ABCB6 inh MLPCN: 70*; Cardio protect: -2; ABCB6 blocker 1: 100

How did COc1ccc(-c2ccc3c(c2)S(=O)(=O)c2cccc(C(=O)O)c2C3=O)cc1OC do in these assays?
beta cell repl: 3; Myeloid diff 2: inactive; iPSC survival up: 6; ABCB6 inh MLPCN: 96; Cardio protect: 1

What do the screens show for `CCOC(=O)c1cc2c(N)c(C(=O)c3cc(C#N)c(SC)nc3C)sc2nc1C`?
beta cell repl: -3; Myeloid diff 2: inconclusive; iPSC survival up: 1; ABCB6 inh MLPCN: 72*; Cardio protect: -11; ABCB6 blocker 1: 104

How did O=[N+]([O-])c1ccc(OCCn2cncn2)cc1 do in these assays?
beta cell repl: -1; Myeloid diff 2: inactive; iPSC survival up: 0; ABCB6 inh MLPCN: 63*; Cardio protect: 9; ABCB6 blocker 1: 100

How did Cc1ccc(S(=O)(=O)N(C)CC(=O)NCCCn2ccnc2)cc1 do in these assays?
beta cell repl: 1; Myeloid diff 2: inactive; iPSC survival up: 0; ABCB6 inh MLPCN: 61*; Cardio protect: 0; ABCB6 blocker 1: 101

Results for Cc1ccc(NC(=O)CCN2C(=O)C3C4CCC(C4)C3C2=O)cc1Cl (configuration not stated) ?
beta cell repl: -3; Myeloid diff 2: inactive; iPSC survival up: 2; ABCB6 inh MLPCN: 95; Cardio protect: 0

How did COc1ccccc1CNC(=O)COC(=O)COc1ccccc1F do in these assays?
beta cell repl: 6; Myeloid diff 2: inactive; iPSC survival up: 0; ABCB6 inh MLPCN: 74*; Cardio protect: 5; ABCB6 blocker 1: 99
